rCAG RNA binder = r(CAG) repeat RNA binding | 370,000 tested, 1.3% active | AID 651821 | TO-PRO-1 dye displacement fluorescence | inhibition, % at 3 µM;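 active means inhibition above the plate cutoff, the mean of all test compounds on that plate plus 3 SD, cut at about 35% in these data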;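 further: higher means more dye released from RNA so lower well fluorescence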
proKLK7 act = activators of human kallikrein-7 zymogen; purified proKLK7, EDANS-DABCYL substrate fluorescence; 100% is mature enzyme control, 0% vehicle; activation, % at 7 µM; 370,000 tested, 0.9% active;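 active means activation above the mean of all tested compounds plus 3 SD, computed per campaign excluding outliers beyond control limits, cut at about 13% in these data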
ADAM17 inh = inhibitors of human ADAM17. recombinant ADAM17, EDANS/DABCYL FRET peptide cleavage. 370,000 tested, 0.83% active. inhibition, % at 6.95 µM. P78536. AID 720648;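 active means inhibition above the mean of compounds lying between control limits plus 3 SD, set per campaign, cut at about 8.5% in these data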
ADAM10 inh = ADAM10 inhibition, QFRET primary screen. O14672. recombinant ADAM10, EDANS/DABCYL FRET peptide cleavage, 3 h. inhibition, % at 7 µM. 370,000 tested, 0.62% active;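 active means inhibition above a per-campaign cutoff equal to the mean of compounds falling between control-based bounds plus 3 SD, cut at about 20% in these data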
Target sequence (O14672 214-748 limits assumed): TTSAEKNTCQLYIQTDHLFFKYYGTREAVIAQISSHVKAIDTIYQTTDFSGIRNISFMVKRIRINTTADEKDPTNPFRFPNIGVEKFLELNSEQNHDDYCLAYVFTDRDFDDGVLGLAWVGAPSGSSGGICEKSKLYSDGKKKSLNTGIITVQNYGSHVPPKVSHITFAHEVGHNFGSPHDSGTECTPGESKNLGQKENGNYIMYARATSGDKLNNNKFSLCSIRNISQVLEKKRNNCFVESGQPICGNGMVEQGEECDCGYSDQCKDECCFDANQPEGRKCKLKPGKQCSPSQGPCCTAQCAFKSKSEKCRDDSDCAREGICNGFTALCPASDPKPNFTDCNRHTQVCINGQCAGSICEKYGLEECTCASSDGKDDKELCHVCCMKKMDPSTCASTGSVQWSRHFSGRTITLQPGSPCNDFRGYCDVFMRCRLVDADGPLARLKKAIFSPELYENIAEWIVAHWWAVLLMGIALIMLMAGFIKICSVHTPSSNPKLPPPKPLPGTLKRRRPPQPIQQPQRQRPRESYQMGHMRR
DSG3 Ab inh = human desmoglein-3 autoantibody binding inhibition; binding (percent of control), % at 10 µM; 310,000 tested, 0.48% active; P32926; DSG3-coupled beads, scFv-anti-DSG3-GFP binding, flow cytometry; hits give low values; AID 588358;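 active means binding more than 3 SD below its plate's average and above zero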;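 further: hits lower antibody fragment binding to DSG3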
MPTP inh = permeability transition pore inhibition. inhibition, % at 10 µM. isolated mouse mitochondria, Ca2+ swelling absorbance, 30 min. 360,000 tested, 1.4% active;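 active means inhibition of 50% or more, scaled per plate between neutral and stimulator controls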
ADAM10 counter = counter-screen for ADAM17 exosite inhibitors: inhibitors of human ADAM10; shares compounds with ADAM17 inh; recombinant ADAM10, EDANS/DABCYL FRET peptide cleavage, 3 h; inhibition, % at 6.95 µM; 2,900 tested, 47% active; AID 743256;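 active means mean inhibition over the triplicate runs exceeds the activity threshold set in the earlier primary screen, cut at about 20% in these data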
ADAM17 confirm = confirmation of inhibitors of human ADAM17 | AID 743257 | inhibition, % at 6.95 µM | 2,900 tested, 65% active | recombinant ADAM17, EDANS/DABCYL QFRET peptide cleavage | shares compounds with ADAM17 inh;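 active means mean inhibition across replicates above the hit cutoff set in the primary screen, cut at about 8.5% in these data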
Each line names hits and unclear results; the compound was inactive in the other large screens (follow-up assays come after a bar, where shown). A selection: hits, their analogues and other compounds. The true share with any hit is near 4.7%.

O=C(c1ccc(F)c(F)c1)N1CCC(Oc2cccnc2)CC1	none (no result: DSG3 Ab inh, MPTP inh)
Clc1ccccc1Sc1cnc2ccccc2n1	ADAM17 inh 8.8 | ADAM10 counter inactive | ADAM17 confirm inactive
CCn1nc(C(=O)OCC(=O)c2ccc(F)cc2)c2ccccc2c1=O	none
Cc1c(C(=O)N2CC3(CC(c4cccc(NC(=O)CC(c5ccccc5)c5ccccc5)c4)=NO3)C[C@@H]2C(N)=O)cc([N+](=O)[O-])cc1[N+](=O)[O-] (stereo not given in full)	ADAM17 inh 11 | ADAM10 counter 34 | ADAM17 confirm 19
Cc1ccc(S(=O)(=O)N2C(c3ccc(Cl)c(Cl)c3)CC=C(C(=O)O)C2c2cccc(Cl)c2)cc1 (stereo not given)	none (no result: DSG3 Ab inh)
CCc1cc(/C(Cc2ccc3ccccc3n2)=N\O)c(O)cc1O	ADAM17 inh 9.2 | ADAM10 counter 29.7 | ADAM17 confirm 21.7
CCN(CC)S(=O)(=O)c1ccc(NC(=S)Nc2ccccc2)cc1	none
O=C(CSc1nc2ccccc2c(=O)n1-c1ccccc1Cl)Nc1cccc(S(=O)(=O)N2CCOCC2)c1	ADAM17 inh 9.5 | ADAM10 counter inactive | ADAM17 confirm 13
Cc1ccc(CN(C)C(=O)CN2C(=O)NC(c3ccccc3)(c3ccccc3)C2=O)c(C)c1	ADAM17 inh 9.1 (no result: DSG3 Ab inh) | ADAM10 counter 30.8 | ADAM17 confirm 13.4
Cc1ccccc1NC(=O)Cc1nc(COC(=O)c2ccc(Cl)nc2)cs1	ADAM17 inh 8.7 | ADAM10 counter inactive | ADAM17 confirm inactive
Cc1cc(C)cc(NC(=O)CCn2c(=S)[nH]c3ccccc3c2=O)c1	none (no result: DSG3 Ab inh)
COc1cc(-c2n[nH]c(=S)n2-c2ccc(C)cc2)cc(OC)c1OC	none
O=C(CSc1nc2ccccc2s1)Nc1ccc(Cl)c(S(=O)(=O)N2CCOCC2)c1	none
COc1ccc(-c2n[nH]c(=S)n2-c2ccc(Br)cc2)cc1OC	ADAM17 inh 11 | ADAM10 counter inactive | ADAM17 confirm 37
CCOC(=O)[C@H]1[C@H]2COc3ccc(Br)cc3[C@@H]2N2C(=O)CN(Cc3ccc(C)cc3)C(=O)[C@@]12C	ADAM17 inh 9.6 | ADAM10 counter 28.1 | ADAM17 confirm 16.8
O=C(Nc1nc(-c2cccs2)cs1)c1ccc([N+](=O)[O-])o1	none (no result: DSG3 Ab inh)
Cc1ccc2c(c1)C1CN(C)CCC1N2C(=O)c1cccc(S(=O)(=O)N(C)C)c1 (stereo not given)	none
Cc1oc2c(C)c3oc(=O)c(CCC(=O)NCCCn4ccnc4)c(C)c3cc2c1C	none
O=C(O)c1cccc(-c2csc(C(O)(c3ccccc3)C(F)(F)F)n2)c1 (stereo not given)	none (no result: DSG3 Ab inh)
O=C(CSc1nnc(-c2ccccc2)n1-c1ccc(Cl)cc1)NN=Cc1c[nH]c2ccccc12	ADAM17 inh 10.9 (no result: DSG3 Ab inh, MPTP inh) | ADAM10 counter 29.5 | ADAM17 confirm 12.2
COc1ccc(C2=Nc3ccccc3N(C(=O)c3cc(Cl)cc(Cl)c3)C2C(=O)NCc2ccccc2)cc1 (stereo not given)	none (no result: DSG3 Ab inh)
COC(=O)c1ccc(-n2c(C)cc(C(=O)COC(=O)CC3Sc4ccccc4NC3=O)c2C)cc1 (stereo not given)	none
CCCCCCCC(=O)NNC(=O)Cc1ccccc1	none (no result: rCAG RNA binder, proKLK7 act, ADAM17 inh, ADAM10 inh)
Cc1ccc(SCc2nc(N)nc(Nc3ccccc3C)n2)cc1C	ADAM17 inh 9.2 | ADAM10 counter inactive | ADAM17 confirm inactive
CCCCC1CCC(C(=O)N(CCOC)c2c(N)n(CC(C)C)c(=O)[nH]c2=O)CC1 (stereo not given)	ADAM17 inh 9.3 | ADAM10 counter inactive | ADAM17 confirm inactive
C[C@]12c3[nH]c4cc(-c5ccco5)ccc4c3CCN1C(=O)[C@@H](CC(=O)NCCCn1ccnc1)C[C@@H]2C(=O)N1CCOCC1	none (no result: rCAG RNA binder, proKLK7 act, ADAM17 inh, ADAM10 inh)
Cc1ccc(-n2c(SCC(=O)c3ccc(-c4ccccc4)cc3)nnc2-c2ccc(C(C)(C)C)cc2)cc1	none (no result: DSG3 Ab inh, MPTP inh)
